The entries come from a sample that favours hits as a whole.
Dicer inh = blocks human Dicer maturation of pre-miR-21 | z-score at 25 µM | Q9UPY3 | cat-ELCCA pre-miR-21 Dicer processing, chemiluminescence; hits give high values | 6% of 47,000 active; in the data active = z-score above about 3, passing the limit was not always enough;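 note: plate controls were vehicle for no effect and no enzyme for full effect; higher signal means more uncleaved substrate so more Dicer inhibition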
Target sequence (Q9UPY3 whole entry, looked up): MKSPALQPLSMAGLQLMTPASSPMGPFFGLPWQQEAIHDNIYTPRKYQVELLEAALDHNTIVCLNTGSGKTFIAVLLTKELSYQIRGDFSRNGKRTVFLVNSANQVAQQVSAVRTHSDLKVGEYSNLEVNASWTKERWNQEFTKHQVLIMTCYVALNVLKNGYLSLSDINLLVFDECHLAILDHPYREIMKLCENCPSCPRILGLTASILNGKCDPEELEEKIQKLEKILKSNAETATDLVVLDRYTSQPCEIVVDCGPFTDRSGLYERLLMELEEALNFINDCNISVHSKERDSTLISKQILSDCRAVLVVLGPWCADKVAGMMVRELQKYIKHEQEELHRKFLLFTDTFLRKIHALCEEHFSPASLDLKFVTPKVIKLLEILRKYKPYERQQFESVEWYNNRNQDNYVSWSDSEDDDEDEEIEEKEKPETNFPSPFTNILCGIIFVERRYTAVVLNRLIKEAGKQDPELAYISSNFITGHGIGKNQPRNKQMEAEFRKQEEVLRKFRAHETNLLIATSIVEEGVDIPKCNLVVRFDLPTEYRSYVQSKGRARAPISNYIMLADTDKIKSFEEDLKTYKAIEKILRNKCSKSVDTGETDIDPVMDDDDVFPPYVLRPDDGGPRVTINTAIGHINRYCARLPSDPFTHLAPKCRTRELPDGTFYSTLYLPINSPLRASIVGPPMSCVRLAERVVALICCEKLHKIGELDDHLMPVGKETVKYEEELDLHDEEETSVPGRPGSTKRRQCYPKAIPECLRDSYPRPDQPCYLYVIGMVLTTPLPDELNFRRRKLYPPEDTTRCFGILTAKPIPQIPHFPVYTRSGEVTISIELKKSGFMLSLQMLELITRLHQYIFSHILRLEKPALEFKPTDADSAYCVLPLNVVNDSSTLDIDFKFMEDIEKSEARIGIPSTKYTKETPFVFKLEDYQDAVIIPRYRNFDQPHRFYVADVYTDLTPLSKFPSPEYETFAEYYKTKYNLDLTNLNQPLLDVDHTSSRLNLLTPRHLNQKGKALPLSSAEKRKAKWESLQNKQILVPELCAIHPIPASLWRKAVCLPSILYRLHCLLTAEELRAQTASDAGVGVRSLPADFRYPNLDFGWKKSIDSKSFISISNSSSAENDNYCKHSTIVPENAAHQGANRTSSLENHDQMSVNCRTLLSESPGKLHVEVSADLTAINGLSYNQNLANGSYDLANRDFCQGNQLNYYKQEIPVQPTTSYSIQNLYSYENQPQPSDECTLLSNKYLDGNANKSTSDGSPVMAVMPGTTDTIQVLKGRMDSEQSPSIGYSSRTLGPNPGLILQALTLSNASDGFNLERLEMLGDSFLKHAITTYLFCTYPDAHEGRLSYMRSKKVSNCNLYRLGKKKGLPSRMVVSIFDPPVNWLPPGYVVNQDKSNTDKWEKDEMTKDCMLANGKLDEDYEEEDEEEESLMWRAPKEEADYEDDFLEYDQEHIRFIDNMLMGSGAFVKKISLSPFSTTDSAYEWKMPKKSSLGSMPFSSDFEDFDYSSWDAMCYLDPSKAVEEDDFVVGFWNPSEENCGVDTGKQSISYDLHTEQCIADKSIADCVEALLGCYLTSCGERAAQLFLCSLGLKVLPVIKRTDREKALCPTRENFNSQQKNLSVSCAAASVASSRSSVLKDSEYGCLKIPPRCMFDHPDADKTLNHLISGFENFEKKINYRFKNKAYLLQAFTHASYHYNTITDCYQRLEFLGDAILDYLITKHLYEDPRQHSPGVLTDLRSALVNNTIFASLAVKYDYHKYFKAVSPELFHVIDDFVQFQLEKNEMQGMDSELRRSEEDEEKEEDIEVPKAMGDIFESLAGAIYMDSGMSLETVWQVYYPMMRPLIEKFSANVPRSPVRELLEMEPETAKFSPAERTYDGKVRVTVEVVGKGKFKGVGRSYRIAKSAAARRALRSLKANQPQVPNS
Starred values were filed as active, the others as inactive.

SMILES	Dicer inh
CC(C)(C)OC(=O)NC1CCN(c2ncc(C(F)(F)F)cc2Cl)CC1	-1.1
NNC(=O)/C(=C\c1ccccc1Cl)NC(=O)c1ccccc1	1.2
C#CCSc1ncc(-c2ccc(Cl)cc2)[nH]1	1.2
COc1ccc(C2=NN(C(=O)CCC(=O)O)C(c3ccc(Cl)cc3)C2)cc1OC (stereo not given)	5.1
Cc1ccc(C(=O)CSc2nnc(-c3ccc4ccccc4c3)n2C)cc1	-0.36
O=C1NN=C(c2cccs2)CC1c1ccccc1 (stereo not given)	-0.71
COc1ccc(CCNC(=S)NC(=O)c2ccccc2)cc1OC	0.83
CCOc1ccc(C2c3c(oc4ccc(F)cc4c3=O)C(=O)N2CC2CCCO2)cc1 (stereo not given)	-0.96
CCOC(CN(C(=O)c1ccc(C(F)(F)F)cc1)c1ccc(F)cc1)OCC	-1.1
C=CCOC(=O)C1=C(C)NC2=C(C(=O)CCC2)C1c1ccc(OCc2ccccc2)c(OC)c1 (stereo not given)	-0.61
CCOC(=O)C(=CN(C1=NCC(C)S1)c1ccc(F)c(Cl)c1)C(=O)OCC (stereo not given)	0.68
Cc1cc(C)c2nc(Nc3nc(C)cc(=O)[nH]3)nc(C)c2c1	1.5
COc1cc(C2c3c(oc4cc(C)c(C)cc4c3=O)C(=O)N2c2ccc(C)cn2)ccc1O (stereo not given)	15*
COC(=O)C1=C(C)NC2=C(C(=O)CCC2)C1c1cc(OC)ccc1OC (stereo not given)	0.91
Cc1cccc(C2CC(=O)Nc3nc(N)[nH]c(=O)c32)c1 (stereo not given)	0.75
CC1CN(C(=O)c2cc3n(n2)C(C(F)(F)F)CC(c2ccco2)N3)CC(C)O1 (stereo not given)	1.7
O=C1CC(NCCc2c[nH]c3ccc(Cl)cc23)C(=O)N1c1cccc(Cl)c1 (stereo not given)	2.5
COc1ccccc1N1CCN(S(=O)(=O)c2cccc3ccccc23)CC1	3.3*
COc1cccc(C2C(C(=O)OCc3ccccc3)=C(C)NC3=C2C(=O)CC(C)(C)C3)c1OC (stereo not given)	-0.01
O=C(O)c1ccccc1Sc1cc(C(=O)O)c(Sc2ccccc2C(=O)O)cc1C(=O)O	-0.1
C#CCN1C(=O)C(O)(CC(=O)c2ccc(C)cc2C)c2ccccc21 (stereo not given)	1.6
COC(=O)c1ccc(O)c(CSc2ccccn2)c1	0.13
Cc1ccc(CNC(=S)N(C)C)cc1	-0.69
O=C(NC1CCCC1)c1cc2n(n1)C(C(F)(F)F)CC(c1ccccc1)N2 (stereo not given)	-0.58
Cc1ccc2oc(=O)n(CCCOc3ccc(Br)cc3)c2c1	3.2*
SMILES	Dicer inh
CC(C)c1ccc(N2C=Nc3ccc(C(C)C)cc3C2)cc1	0.31
Cc1c(Cc2ccc(Cl)c(Cl)c2)c(=O)oc2cc(OS(=O)(=O)c3ccc(Cl)cc3)ccc12	1.7
CCC/C(C)=N/Nc1nc2c(c(=O)n(Cc3ccccc3Cl)c(=O)n2C)n1C	1.9
CN(C)c1ccc(-c2nc3n(n2)C(c2ccc(Cl)cc2)C2=C(CC(C)(C)CC2=O)N3)cc1 (stereo not given)	3.6*
Cc1ccccc1OCCCn1c(C(C)O)nc2ccccc21 (stereo not given)	-0.15
CC(C)CC1Oc2ccccc2C2CC(c3ccccc3O)=NN12 (stereo not given)	5.3*
CCOC(=O)c1c(C)oc2ccc(OCC(N)=O)cc12	3
O=[N+]([O-])c1cc(-c2nc(-c3cccc(C(F)(F)F)c3)no2)cs1	0.41
Nc1c(C(=O)NNC(=S)NCc2ccccc2)sc2nnc(-c3ccccc3)c(-c3ccccc3)c12	11
S=C(NCCc1ccccn1)c1ccccc1	-1.9
CCOC(=O)c1cn(Cc2ccccc2)c2cc(C)nn2c1=O	-0.01
COc1ccc(NC(=O)Nc2nnc(COc3ccccc3F)s2)cc1	3.5*
COc1ccc(C2CC(=O)C3=C(C2)NC(C)=C(C#N)C3c2ccc(Br)cc2)cc1 (stereo not given)	0.83
CCN(CC)CC(=O)Nc1sc2c(c1C#N)CCC(C)C2 (stereo not given)	2.5
CSc1ssc(=Nc2ccc(C)c(Cl)c2)c1-c1ccccc1	-0.32
CC1(C)CC(=O)C2=C(C1)Nc1ccccc1NC2c1cc(Cl)ccc1O (stereo not given)	3.9*
CSc1nc(-c2cnccn2)nc(-c2ccccc2Cl)c1C#N	-0.15
Cc1ccc(NC(c2ccccn2)c2ccc3cccnc3c2O)c(C)c1 (stereo not given)	-1.2
COc1ccc(-c2nnc(N3CCOCC3)c3ccccc23)cc1	1.3
O=[N+]([O-])C1=Cc2cc(Cl)ccc2OC1c1ccccc1Cl (stereo not given)	4*
Cn1c(=O)c2c(nc(Oc3ccc(F)cc3Cl)n2C)n(C)c1=O	2.9
C=C1SC(Nc2cc(OC)cc(OC)c2)=NC1(C)C	15*
CCCCSc1nnc2c(n1)OC(c1cccn1C)N(C(C)=O)c1ccccc1-2 (stereo not given)	0.28
